Laboratory results: PubChem BioAssay (NCI)
The panel holds about 83,000 compounds, 20% with a hit somewhere; the sample as a whole holds those more often.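 Step 1: grow cells in 96-well plates. Step 2: add test compound at a single concentration. Step 3: incubate 48 h. Step 4: record percent growth.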 Calls of active or inactive are those of the source. The calls were made as follows: active = growth percent below 10; inactive = the rest.

How the values were obtained:
Assay in all cases: NCI-60 one-dose screen, 48 h (100 = growth as untreated, 0 = no growth, -100 = all killed)
Conditions in all cases: 10 µM unless noted
SR leukemia = system: SR leukemia
RPMI-8226 leukemia = system: RPMI-8226 leukemia
OVCAR-8 ovarian = system: OVCAR-8 ovarian
OVCAR-5 ovarian = system: OVCAR-5 ovarian
OVCAR-4 ovarian = system: OVCAR-4 ovarian
SK-OV-3 ovarian = system: SK-OV-3 ovarian
IGROV1 ovarian = system: IGROV1 ovarian
OVCAR-3 ovarian = system: OVCAR-3 ovarian
HS 578T breast = system: HS 578T breast
NCI/ADR-RES ovarian = system: NCI/ADR-RES ovarian

Measured: growth

O=C(O)c1ccc(-c2nn(-c3ccc(C(=O)O)cc3)cc2CNc2ccc(Br)cc2)cc1
inactive: SR leukemia 107% | RPMI-8226 leukemia 108% | OVCAR-8 ovarian 104% | OVCAR-5 ovarian 102% | OVCAR-4 ovarian 104% | SK-OV-3 ovarian 102% | IGROV1 ovarian 115% | OVCAR-3 ovarian 104% | HS 578T breast 107% | NCI/ADR-RES ovarian 112%

COc1cc2c(/C=C3\C(=O)Nc4ccc(Br)cc43)c(Cl)n(C)c2cc1C
active: SR leukemia 0.77% | RPMI-8226 leukemia 0.149% | IGROV1 ovarian -10.2% | OVCAR-3 ovarian -23.5% | NCI/ADR-RES ovarian -17.7%
inactive: OVCAR-8 ovarian 17.8% | OVCAR-5 ovarian 13.4% | OVCAR-4 ovarian 45.6% | SK-OV-3 ovarian 24.7% | HS 578T breast 40.2%

COc1ccc(Nc2c3ccccc3nc3ccccc23)cc1
active: SR leukemia 1.46%
inactive: RPMI-8226 leukemia 28.1% | OVCAR-8 ovarian 14.7% | OVCAR-5 ovarian 36.4% | OVCAR-4 ovarian 41.5% | SK-OV-3 ovarian 36.1% | IGROV1 ovarian 22.1% | OVCAR-3 ovarian 28.3% | HS 578T breast 59.5% | NCI/ADR-RES ovarian 28.1%

CCc1c(C)c2ccc(OCC(=O)N=Nc3c(O)[nH]c4ccccc34)c(C)c2oc1=O
inactive: OVCAR-5 ovarian 24% | SK-OV-3 ovarian 80.9% | NCI/ADR-RES ovarian 47.7%
active: SR leukemia 8.17% | RPMI-8226 leukemia -3.81% | OVCAR-8 ovarian -11.3% | OVCAR-4 ovarian -21.7% | IGROV1 ovarian 7.99% | OVCAR-3 ovarian -58.2% | HS 578T breast -5.77%

COc1cc(-c2nn(-c3ccc(NC(=O)c4ccc(Cl)c(C(F)(F)F)c4)cc3)cc2-c2ccncc2)ccc1Cl
active: SR leukemia 2.82% | RPMI-8226 leukemia -23% | HS 578T breast -49.7%
inactive: OVCAR-8 ovarian 49.2% | OVCAR-5 ovarian 55.7% | OVCAR-4 ovarian 46.4% | SK-OV-3 ovarian 60.5% | IGROV1 ovarian 46.7% | OVCAR-3 ovarian 28.7% | NCI/ADR-RES ovarian 30.7%

O=C1NCCN1/N=C/c1c(Cl)nc2n1CCS2
inactive: SR leukemia 59.4% | RPMI-8226 leukemia 63.7% | OVCAR-8 ovarian 115% | OVCAR-5 ovarian 102% | OVCAR-4 ovarian 113% | SK-OV-3 ovarian 111% | IGROV1 ovarian 84% | OVCAR-3 ovarian 106% | HS 578T breast 139% | NCI/ADR-RES ovarian 114%

Cc1[nH]n(C(=S)Nc2nc3cc(Cl)c(F)cc3s2)c(=O)c1N=Nc1ccc(F)c(Cl)c1
inactive: RPMI-8226 leukemia 70.9% | OVCAR-8 ovarian 103% | OVCAR-5 ovarian 103% | OVCAR-4 ovarian 91.5% | SK-OV-3 ovarian 97.8% | IGROV1 ovarian 88.4% | OVCAR-3 ovarian 98.2% | HS 578T breast 85% | NCI/ADR-RES ovarian 103%
active: SR leukemia -45.2%

CCCCCCCCCCN1CC2CCCCC2C1 (stereo not given)
inactive: SR leukemia 12.9% | RPMI-8226 leukemia 51.6% | OVCAR-8 ovarian 94% | OVCAR-5 ovarian 66.2% | OVCAR-4 ovarian 49.1% | SK-OV-3 ovarian 83.8% | IGROV1 ovarian 90% | OVCAR-3 ovarian 77.9% | HS 578T breast 84.4% | NCI/ADR-RES ovarian 83.8%

COc1cc(CNC(=O)CCCC/C=C/C(C)C)ccc1OCc1nnc(Nc2ccccc2F)o1
active: OVCAR-4 ovarian 0.691%
inactive: SR leukemia 67.3% | RPMI-8226 leukemia 64.9% | OVCAR-8 ovarian 45.2% | OVCAR-5 ovarian 77.7% | SK-OV-3 ovarian 48.6% | IGROV1 ovarian 58.4% | OVCAR-3 ovarian 68.3% | HS 578T breast 83.7% | NCI/ADR-RES ovarian 43.3%

COc1cc(-c2nn(-c3ccc(NC(=O)c4ccc(Cl)c(Cl)c4)cc3)cc2-c2ccncc2)ccc1Cl
inactive: SR leukemia 11.3% | OVCAR-8 ovarian 31.4% | OVCAR-5 ovarian 81.8% | OVCAR-4 ovarian 57% | SK-OV-3 ovarian 94.4% | IGROV1 ovarian 96.3% | OVCAR-3 ovarian 68.4% | NCI/ADR-RES ovarian 72.5%
active: RPMI-8226 leukemia 4.1% | HS 578T breast -23.7%

NC(=O)CC(NC(=O)COc1ccc(Cl)cc1Cl)C(=O)O (stereo not given)
inactive: SR leukemia 115% | RPMI-8226 leukemia 117% | OVCAR-8 ovarian 105% | OVCAR-5 ovarian 105% | OVCAR-4 ovarian 112% | SK-OV-3 ovarian 110% | IGROV1 ovarian 109% | OVCAR-3 ovarian 106% | HS 578T breast 107% | NCI/ADR-RES ovarian 112%

CCCCn1c(Cc2ccc(OC)cc2)nc2cc(OC)c(OC)cc2c1=O
active: SR leukemia 2.75%
inactive: RPMI-8226 leukemia 26.1% | OVCAR-8 ovarian 78.2% | OVCAR-5 ovarian 104% | OVCAR-4 ovarian 73.6% | SK-OV-3 ovarian 99.4% | IGROV1 ovarian 81.3% | OVCAR-3 ovarian 86.3% | HS 578T breast 94.5% | NCI/ADR-RES ovarian 72.5%

COc1nc(OC)nc(-c2cc(-c3cc(OC)c(OC)c(OC)c3)no2)n1
inactive: SR leukemia 95.6% | RPMI-8226 leukemia 90.4% | OVCAR-8 ovarian 98.3% | OVCAR-5 ovarian 115% | OVCAR-4 ovarian 106% | SK-OV-3 ovarian 116% | IGROV1 ovarian 121% | OVCAR-3 ovarian 116% | HS 578T breast 95.2% | NCI/ADR-RES ovarian 98.9%

N=C(N)c1ccc(-c2ccc(-c3cc(Cl)cc(Cl)c3)s2)cc1
active: SR leukemia -16.6% | RPMI-8226 leukemia -48.9% | OVCAR-8 ovarian -12.5% | OVCAR-5 ovarian -78.3% | OVCAR-4 ovarian -66.1% | SK-OV-3 ovarian -78.6% | IGROV1 ovarian -73.8% | OVCAR-3 ovarian -83.4% | HS 578T breast -46.8% | NCI/ADR-RES ovarian -47.4%

COC(=O)C(C)[C@H]1CC[C@@H]2[C@]1(C)CC=C1[C@]23C=C[C@]2(C[C@@H](OC(C)=O)CC[C@]12C)C(C(=O)OC)C3C(=O)OC (stereo not given in full)
inactive: SR leukemia 55.8% | RPMI-8226 leukemia 60.8% | OVCAR-8 ovarian 95.7% | OVCAR-5 ovarian 109% | OVCAR-4 ovarian 85.7% | SK-OV-3 ovarian 111% | IGROV1 ovarian 98.2% | OVCAR-3 ovarian 86.4% | HS 578T breast 102% | NCI/ADR-RES ovarian 94.3%

C/C(=N\Nc1ccc(Cl)cn1)c1ccc2ccccc2n1
active: SR leukemia 5.63% | OVCAR-8 ovarian 6.73% | SK-OV-3 ovarian 1.69% | NCI/ADR-RES ovarian -0.464%
inactive: RPMI-8226 leukemia 11.7% | OVCAR-5 ovarian 29.9% | OVCAR-4 ovarian 36.8% | IGROV1 ovarian 16.6% | OVCAR-3 ovarian 18.2% | HS 578T breast 37.7%

Cc1ccc(S(=O)(=O)N/N=C2\CC3CCC2C3)cc1 (stereo not given)
inactive: SR leukemia 103% | RPMI-8226 leukemia 104% | OVCAR-8 ovarian 102% | OVCAR-5 ovarian 98.9% | OVCAR-4 ovarian 115% | SK-OV-3 ovarian 93.9% | IGROV1 ovarian 101% | OVCAR-3 ovarian 113% | HS 578T breast 115% | NCI/ADR-RES ovarian 119%

O=C(/C=C/c1ccc(Br)cc1)c1ccccc1
active: SR leukemia 4.53% | RPMI-8226 leukemia 1.56%
inactive: OVCAR-8 ovarian 91.9% | OVCAR-5 ovarian 113% | OVCAR-4 ovarian 96.3% | SK-OV-3 ovarian 111% | IGROV1 ovarian 87.3% | OVCAR-3 ovarian 93.3% | HS 578T breast 100% | NCI/ADR-RES ovarian 99.5%

COc1ccc(-c2nc(SCC(C)C)nc(Nc3ccc([N+](=O)[O-])cc3)c2C#N)cc1
inactive: SR leukemia 54.4% | RPMI-8226 leukemia 93.9% | OVCAR-8 ovarian 93.4% | OVCAR-5 ovarian 106% | OVCAR-4 ovarian 37.5% | SK-OV-3 ovarian 99.2% | IGROV1 ovarian 94.3% | OVCAR-3 ovarian 81.5% | HS 578T breast 90.4% | NCI/ADR-RES ovarian 101%

CCn1cnc(C[C@H](NC(=O)[C@@H](NC(=O)Nc2cc(C(F)(F)F)cc(C(F)(F)F)c2)C(C)C)C(=O)OC)c1
active: SR leukemia -35.5% [100 µM] | RPMI-8226 leukemia -52.4% [100 µM] | OVCAR-8 ovarian -81.6% [100 µM] | OVCAR-5 ovarian -94.9% [100 µM] | OVCAR-4 ovarian -96.2% [100 µM] | SK-OV-3 ovarian -100% [100 µM] | IGROV1 ovarian -71.5% [100 µM] | OVCAR-3 ovarian -89.5% [100 µM] | HS 578T breast 7.39% [100 µM] | NCI/ADR-RES ovarian 0.865% [100 µM]

COc1ccc(Cn2cc3c(c2-c2ccccc2)CCc2cnoc2-3)cc1N
active: SK-OV-3 ovarian -4.08% | IGROV1 ovarian 3.29% | OVCAR-3 ovarian -19.5% | NCI/ADR-RES ovarian -1.43%
inactive: SR leukemia 11.8% | RPMI-8226 leukemia 23.5% | OVCAR-8 ovarian 30% | OVCAR-5 ovarian 54.5% | OVCAR-4 ovarian 44.5% | HS 578T breast 10.4%

CCNc1nnc(COc2ccc(CNC(=O)CCCC/C=C/C(C)C)cc2OC)o1
inactive: SR leukemia 89% | RPMI-8226 leukemia 95.5% | OVCAR-8 ovarian 106% | OVCAR-5 ovarian 103% | OVCAR-4 ovarian 103% | SK-OV-3 ovarian 91.5% | IGROV1 ovarian 103% | OVCAR-3 ovarian 106% | HS 578T breast 98.6% | NCI/ADR-RES ovarian 102%

COc1ccc(/C=C2\CCCC3=C2N=C2SC=NN2C3c2ccc(OC)c(OC)c2)cc1OC (stereo not given)
active: RPMI-8226 leukemia -14.8% | OVCAR-8 ovarian 9.01%
inactive: SR leukemia 34.3% | OVCAR-5 ovarian 59.7% | OVCAR-4 ovarian 49.1% | SK-OV-3 ovarian 81.9% | IGROV1 ovarian 47.8% | OVCAR-3 ovarian 37.8% | HS 578T breast 86.4% | NCI/ADR-RES ovarian 21.4%

CC(=O)c1nn(-c2ccc(C)cc2)cc1C(=O)c1cc2c(ccc3ccccc32)oc1=O
inactive: SR leukemia 84% | RPMI-8226 leukemia 93.5% | OVCAR-8 ovarian 101% | OVCAR-5 ovarian 102% | OVCAR-4 ovarian 87.3% | SK-OV-3 ovarian 80.4% | IGROV1 ovarian 88% | OVCAR-3 ovarian 98.4% | HS 578T breast 96.7% | NCI/ADR-RES ovarian 101%

Cc1ccc(C(C)C)c(OCc2ccc(C(=O)N/N=C/c3cccc(O)c3O)cc2)c1
active: SR leukemia 9.44% | NCI/ADR-RES ovarian 1.46%
inactive: RPMI-8226 leukemia 28.8% | OVCAR-8 ovarian 23.7% | OVCAR-5 ovarian 70.3% | OVCAR-4 ovarian 27.8% | SK-OV-3 ovarian 66.1% | IGROV1 ovarian 40.8% | OVCAR-3 ovarian 20.4% | HS 578T breast 76.8%

[2H]c1nc(=Nc2cc(NC(=O)C=C)c(N(C)CCN(C)C)cc2OC)[nH]c(-c2cn(C([2H])([2H])[2H])c3ccccc23)c1[2H]
inactive: RPMI-8226 leukemia 19% | OVCAR-8 ovarian 53.3% | OVCAR-5 ovarian 54.2% | OVCAR-4 ovarian 57.6% | IGROV1 ovarian 19.1% | OVCAR-3 ovarian 50.6% | HS 578T breast 63.7% | NCI/ADR-RES ovarian 39.1%
active: SR leukemia -13.7% | SK-OV-3 ovarian 3.49%

C#CCCCCCCC[C@@H]1OC(=O)[C@H]([C@@H](C)CC)NC(=O)[C@H]([C@@H](C)CC)NC(=O)CC(=O)[C@@H]1C
inactive: SR leukemia 82.2% | RPMI-8226 leukemia 89.4% | OVCAR-8 ovarian 101% | OVCAR-5 ovarian 90.6% | OVCAR-4 ovarian 97.6% | SK-OV-3 ovarian 103% | IGROV1 ovarian 89.5% | OVCAR-3 ovarian 101% | HS 578T breast 90.1% | NCI/ADR-RES ovarian 94.9%
